According to PubChem BioAssay (EPA / NIEHS):
Values joined by “and” are separate entries in the source; they are usually repeats but may differ in a detail not shown here. Equal values may be shown once. Some structures have more than one record in an assay (separate samples or runs), and their calls can disagree. Active and inactive are the calls of the source. The calls were made as follows: active = hit-call score of the fitted dose curve at least 0.9, where 1 is the maximum; inactive = score below 0.9.

Experiments:
[1] = read-out: flavin-containing dimethylaniline monooxygenases 3 (FMO3), FMO3 (gene 2328); assay: LTEA_HepaRG_FMO3: Life Technologies and Expression Analysis (LTEA) Assay for flavin-containing dimethylaniline monooxygenases 3 (FMO3) using HepaRG (AID 2283453); conditions: mRNA level, 48 h; actives raise or lower the signal
In short: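 FMO3 transcript quantified by TaqMan qRT-PCR against three housekeeping genes after 48 h chemical exposure of HepaRG cells. Eight-point half-log series, top 100 uM, 0.5% DMSO vehicle; phenobarbital 1mM induction control; up- or down-regulation fitted.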

[2] = read-out: Cytochrome P450 (CYP1A1), CYP1A1 (gene 1543); assay: LTEA_HepaRG_CYP1A1: Life Technologies and Expression Analysis (LTEA) Assay for Cytochrome P450 (CYP1A1) using HepaRG (AID 2283454); conditions: mRNA level, 48 h; actives raise or lower the signal
In short: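 Differentiated human HepaRG cells, after 48 h plating, exposed in duplicate for 48 h in serum-free induction medium to 8 half-log concentrations up to 100 uM in 0.5% DMSO. CYP1A1 mRNA by qRT-PCR, normalized to ACTB/GAPDH/POLR2A; bidirectional fit versus DMSO.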

[3] = read-out: CFLAR gene, CFLAR (gene 8837); assay: LTEA_HepaRG_CFLAR: Life Technologies and Expression Analysis (LTEA) Assay for CFLAR gene using HepaRG (AID 2283455); conditions: mRNA level, 48 h; actives raise or lower the signal
In short: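 Transcript level by qRT-PCR (normalized to ACTB, GAPDH and POLR2A) after 48 h chemical exposure of HepaRG cells, top concentration 100 uM with half-log steps, 0.5% DMSO vehicle, duplicates; fitted bidirectionally against DMSO baseline.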

[4] = read-out: Forkhead box O1 (FOXO1), FOXO1 (gene 2308); assay: LTEA_HepaRG_FOXO1: Life Technologies and Expression Analysis (LTEA) Assay for Forkhead box O1 (FOXO1) using HepaRG (AID 2283456); conditions: mRNA level, 48 h; actives raise or lower the signal
In short: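 FOXO1 transcript quantified by qRT-PCR after 48 h chemical exposure (top 100 uM, half-log steps, 0.5% DMSO) of HepaRG cells, housekeeping-normalized (ACTB/GAPDH/POLR2A). Changes fitted in both directions relative to vehicle.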

[5] = CEETOX_H295R_TESTO: CeeTox H295R High-throughput Steroidogenesis Assay for Testosterone (TESTO) (AID 2283457); conditions: actives raise or lower the signal;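 as to AC50: cells exposed to chemicals for 48 h before medium collection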
In short: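 H295R adrenal cells, passage ≤10, exposed to chemicals for 48 h. Testosterone in medium measured by MTBE extraction and HPLC-MS/MS against a 7-point standard curve. Bidirectional fit versus DMSO; MTT viability checked in the same wells.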

[6] = read-out: growth arrest and DNA damage 45 (GADD45A), GADD45A (gene 1647); assay: LTEA_HepaRG_GADD45A: Life Technologies and Expression Analysis (LTEA) Assay for growth arrest and DNA damage 45 (GADD45A) using HepaRG (AID 2283458); conditions: mRNA level, 48 h; actives raise or lower the signal
In short: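 Transcript induction or loss, quantified by TaqMan qRT-PCR against three housekeeping genes, is the read-out. HepaRG cells received chemicals for 48 h across eight half-log concentrations from 100 uM in 0.5% DMSO; gain and loss fitted relative to DMSO.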

[7] = read-out: Forkhead box O3 (FOXO3), FOXO3 (gene 2309); assay: LTEA_HepaRG_FOXO3: Life Technologies and Expression Analysis (LTEA) Assay for Forkhead box O3 (FOXO3) using HepaRG (AID 2283459); conditions: mRNA level, 48 h; actives raise or lower the signal
In short: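 FOXO3 transcript measured by qRT-PCR (normalized to ACTB, GAPDH, POLR2A) after 48 h exposure of HepaRG cells in serum-free induction medium. Duplicates, eight half-log concentrations up to 100 uM, 0.5% DMSO; gain or loss fitted against DMSO.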

[8] = read-out: ABC Transporter (ABCB1), ABCB1 (gene 5243); assay: LTEA_HepaRG_ABCB1: Life Technologies and Expression Analysis (LTEA) Assay for ABC Transporter (ABCB1) using HepaRG (AID 2283460); conditions: mRNA level, 48 h; actives raise or lower the signal
In short: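 ABCB1 transcript level measured by TaqMan qRT-PCR against three housekeeping genes after 48 h chemical exposure of differentiated HepaRG cells. Top concentration 100 uM, half-log steps, eight points, 0.5% DMSO vehicle; bidirectional fit relative to DMSO.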

[9] = read-out: growth arrest and DNA damage 45 (GADD45B), GADD45B (gene 4616); assay: LTEA_HepaRG_GADD45B: Life Technologies and Expression Analysis (LTEA) Assay for growth arrest and DNA damage 45 (GADD45B) using HepaRG (AID 2283461); conditions: mRNA level, 48 h; actives raise or lower the signal
In short: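 Differentiated human HepaRG cells in serum-free induction medium exposed 48 h in duplicate to eight concentrations, top 100 uM, half-log steps, 0.5% DMSO. GADD45B mRNA by TaqMan qRT-PCR, normalized to ACTB, GAPDH, POLR2A; bidirectional fit versus DMSO.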

[10] = read-out: ABC Transporter (ABCC3), ABCC3 (gene 8714); assay: LTEA_HepaRG_ABCC3: Life Technologies and Expression Analysis (LTEA) Assay for ABC Transporter (ABCC3) using HepaRG (AID 2283462); conditions: mRNA level, 48 h; actives raise or lower the signal
In short: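 Differentiated human HepaRG cells exposed 48 h in serum-free induction medium, 0.5% DMSO vehicle, 8-point half-log series to 100 uM in duplicate. ABCC3 mRNA by qRT-PCR, normalised to ACTB, GAPDH, POLR2A; bidirectional fit vs DMSO.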

[11] = read-out: ABC Transporter (ABCB11), ABCB11 (gene 8647); assay: LTEA_HepaRG_ABCB11: Life Technologies and Expression Analysis (LTEA) Assay for ABC Transporter (ABCB11) using HepaRG (AID 2283463); conditions: mRNA level, 48 h; actives raise or lower the signal
In short: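 ABCB11 transcript levels quantified by TaqMan qRT-PCR against three housekeeping genes after 48 h chemical exposure of HepaRG cultures. Concentrations up to 100 uM in half-log steps, 0.5% DMSO vehicle; both induction and suppression scored.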

[12] = read-out: ABC Transporter (ABCC2), ABCC2 (gene 1244); assay: LTEA_HepaRG_ABCC2: Life Technologies and Expression Analysis (LTEA) Assay for ABC Transporter (ABCC2) using HepaRG (AID 2283464); conditions: mRNA level, 48 h; actives raise or lower the signal
In short: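 Differentiated HepaRG cells in serum-free induction medium exposed 48 h to eight half-log concentrations up to 100 uM, 0.5% DMSO, in duplicate. ABCC2 mRNA measured by qRT-PCR (TaqMan, Fluidigm), normalized to ACTB, GAPDH and POLR2A. Fitted in both directions against DMSO.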

[13] = read-out: Broad substrate specificity ATP-binding cassette transporter ABCG2 (Homo sapiens) (UniProt Q9UNQ0); assay: LTEA_HepaRG_ABCG2: Life Technologies and Expression Analysis (LTEA) Assay for ABC Transporter (ABCG2) using HepaRG (AID 2283465); conditions: mRNA level, 48 h; actives raise or lower the signal
In short: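 ABCG2 transcript was quantified by TaqMan qRT-PCR against three housekeeping genes in HepaRG cells. Cells were treated in duplicate for 48 h across an 8-point half-log series up to 100 uM, with 0.5% DMSO vehicle. Gain or loss versus DMSO was fit.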

[14] = read-out: ATP-citrate lyase (ACLY), ACLY (gene 47); assay: LTEA_HepaRG_ACLY: Life Technologies and Expression Analysis (LTEA) Assay for ATP-citrate lyase (ACLY) using HepaRG (AID 2283466); conditions: mRNA level, 48 h; actives raise or lower the signal
In short: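 ACLY mRNA quantified by qRT-PCR on Fluidigm arrays against three housekeeping genes, after 48 h chemical treatment of HepaRG cells (top concentration 100 uM, half-log steps, 0.5% DMSO vehicle). Up- or down-regulation fitted relative to DMSO.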

[15] = read-out: Peroxisomal acyl-coenzyme A oxidase 1 (ACOX1) gene, ACOX1 (gene 51); assay: LTEA_HepaRG_ACOX1: Life Technologies and Expression Analysis (LTEA) Assay for Peroxisomal acyl-coenzyme A oxidase 1 (ACOX1) gene using HepaRG (AID 2283467); conditions: mRNA level, 48 h; actives raise or lower the signal
In short: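 ACOX1 transcript levels were quantified by TaqMan qRT-PCR against three housekeeping genes after 48 h chemical exposure of differentiated human HepaRG cells. Exposure used eight half-log steps topping at 100 uM, 0.5% DMSO vehicle, in duplicate. Bidirectional curve fits were made relative to DMSO.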

[16] = read-out: Alkaline Phosphatase, Placental (ALPP) gene, ALPP (gene 250); assay: LTEA_HepaRG_ALPP: Life Technologies and Expression Analysis (LTEA) Assay for Alkaline Phosphatase, Placental (ALPP) gene using HepaRG (AID 2283468); conditions: mRNA level, 48 h; actives raise or lower the signal
In short: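 HepaRG cells plated 48 h, then exposed in duplicate for 48 h in serum-free induction medium to 8-point half-log series from 100 uM in 0.5% DMSO. ALPP mRNA by TaqMan qRT-PCR, normalized to ACTB/GAPDH/POLR2A; bidirectional fit versus DMSO.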

[17] = read-out: Bcl-2 (BAD) gene, BAD (gene 572); assay: LTEA_HepaRG_BAD: Life Technologies and Expression Analysis (LTEA) Assay for Bcl-2 (BAD) gene using HepaRG (AID 2283469); conditions: mRNA level, 48 h; actives raise or lower the signal
In short: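 Read-out: qRT-PCR of BAD mRNA, normalized to three housekeeping genes. Human HepaRG cultures got 48 h chemical exposure in 0.5% DMSO, duplicate eight-point half-log series topping at 100 uM. Gain or loss of signal fitted versus DMSO vehicle.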

[18] = read-out: Bcl-2 (BAX) gene, BAX (gene 581); assay: LTEA_HepaRG_BAX: Life Technologies and Expression Analysis (LTEA) Assay for Bcl-2 (BAX) gene using HepaRG (AID 2283470); conditions: mRNA level, 48 h; actives raise or lower the signal
In short: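 Cells were thawed, plated for 48 h, moved to serum-free induction medium and dosed for 48 h (highest concentration 100 uM, half-log steps, 0.5% DMSO). Total RNA was then analysed for BAX expression by qRT-PCR.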

[19] = read-out: adenosine kinase (ADK) gene, ADK (gene 132); assay: LTEA_HepaRG_ADK: Life Technologies and Expression Analysis (LTEA) Assay for adenosine kinase (ADK) gene using HepaRG (AID 2283471); conditions: mRNA level, 48 h; actives raise or lower the signal
In short: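 Read-out is ADK transcript level measured by qRT-PCR and normalised to three housekeeping genes. Cells are human HepaRG, dosed for 48 h at up to 100 uM in 0.5% DMSO. Gain or loss of signal is fitted against DMSO controls.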

[20] = read-out: Alpha-fetoprotein (AFP) gene, AFP (gene 174); assay: LTEA_HepaRG_AFP: Life Technologies and Expression Analysis (LTEA) Assay for Alpha-fetoprotein (AFP) gene using HepaRG (AID 2283472); conditions: mRNA level, 48 h; actives raise or lower the signal
In short: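 Chemicals were tested on differentiated HepaRG cells for 48 hours at eight concentrations up to 100 uM, with 0.5% DMSO as vehicle. AFP expression was then quantified by qRT-PCR and analyzed for gain or loss relative to DMSO.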

Measured: AC50

Broad substrate specificity ATP-binding cassette transporter ABCG2 (Homo sapiens), sequence (Q9UNQ0 whole entry, looked up): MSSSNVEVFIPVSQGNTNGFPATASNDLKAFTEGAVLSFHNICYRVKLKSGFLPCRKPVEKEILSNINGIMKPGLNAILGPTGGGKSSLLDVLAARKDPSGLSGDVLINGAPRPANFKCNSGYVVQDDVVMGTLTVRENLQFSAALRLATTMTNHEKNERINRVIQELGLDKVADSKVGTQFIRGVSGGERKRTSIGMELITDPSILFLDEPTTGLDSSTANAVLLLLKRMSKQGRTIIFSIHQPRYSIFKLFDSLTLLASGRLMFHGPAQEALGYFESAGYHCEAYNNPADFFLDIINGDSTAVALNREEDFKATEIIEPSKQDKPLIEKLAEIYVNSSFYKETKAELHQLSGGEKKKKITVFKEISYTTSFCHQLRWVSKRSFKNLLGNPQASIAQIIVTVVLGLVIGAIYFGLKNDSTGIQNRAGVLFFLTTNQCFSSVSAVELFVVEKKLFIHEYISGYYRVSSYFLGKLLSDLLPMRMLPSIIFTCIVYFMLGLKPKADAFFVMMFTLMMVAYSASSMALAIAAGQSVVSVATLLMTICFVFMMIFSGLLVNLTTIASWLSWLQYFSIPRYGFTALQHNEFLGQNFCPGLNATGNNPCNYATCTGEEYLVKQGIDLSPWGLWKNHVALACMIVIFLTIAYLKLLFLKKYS

O=[N+]([O-])/N=C1\NCCN1Cc1ccc(Cl)nc1
inactive: [4] | [5] | [9] | [10] | [14] | [16] | [17] | [18]
active: [1] 34.6 µM | [2] 9.92 µM | [3] 26.3 µM | [6] 23.6 µM | [7] 26.9 µM | [8] 15.9 µM | [11] 26.6 µM | [12] 24.9 µM | [13] 35.3 µM | [15] 29.7 µM | [19] 35.2 µM | [20] 31.7 µM

N#CN
inactive: [1] | [2] | [3] | [4] | [6] | [7] | [8] | [9] | [10] | [11] | [12] | [13] | [14] | [15] | [16] | [17] | [18] | [19] | [20]

Oc1ccc(Cl)cc1Cc1ccccc1
active: [2] 84.7 µM and 81.3 µM and 84.4 µM | [3] 82.3 µM | [5] 78 µM | [7] 91.5 µM and 87.9 µM | [11] 93.7 µM and 67 µM and 80 µM | [20] 82.5 µM and 90 µM
inactive: [1] | [3] | [4] | [6] | [7] | [8] | [9] | [10] | [12] | [13] | [14] | [15] | [16] | [17] | [18] | [19] | [20]

O=S1OCC2C(CO1)C1(Cl)C(Cl)=C(Cl)C2(Cl)C1(Cl)Cl (stereo not given)
inactive: [3] | [4] | [6] | [7] | [8] | [9] | [10] | [12] | [13] | [16] | [17] | [18] | [19]
active: [1] 83.4 µM | [2] 50 µM | [11] 50 µM | [14] 87.1 µM | [15] 53.9 µM | [20] 50 µM

O=C(O)COc1ccc(Cl)cc1Cl
active: [2] 43.4 µM | [11] 31.2 µM
inactive: [1] | [3] | [4] | [6] | [7] | [8] | [9] | [10] | [12] | [13] | [14] | [15] | [16] | [17] | [18] | [19] | [20]

O=[N+]([O-])c1c(Cl)c(Cl)c(Cl)c(Cl)c1Cl
active: [2] 81.3 µM | [9] 60.7 µM
inactive: [1] | [3] | [4] | [5] | [6] | [7] | [8] | [10] | [11] | [12] | [13] | [14] | [15] | [16] | [17] | [18] | [19] | [20]
